From PubChem BioAssay
PAFAH1B2 inh = PAFAH1B2 enzyme inhibitors, primary screen, biochemical, fluorescence polarization, human. Platelet-activating factor acetylhydrolase IB subunit alpha2 (Homo sapiens), P68402. recombinant PAFAH1B2, FP-rhodamine activity probe. inhibition, % at 3.39 µM. 340,000 tested, 1.2% active. AID 492953, 2010;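 active = inhibition above the mean of all tested compounds plus 3 SD, cut at about 24% in these data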;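 also: 0% = enzyme with DMSO and 100% = wells lacking PAFAH1B2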
Target sequence (P68402 whole entry, looked up): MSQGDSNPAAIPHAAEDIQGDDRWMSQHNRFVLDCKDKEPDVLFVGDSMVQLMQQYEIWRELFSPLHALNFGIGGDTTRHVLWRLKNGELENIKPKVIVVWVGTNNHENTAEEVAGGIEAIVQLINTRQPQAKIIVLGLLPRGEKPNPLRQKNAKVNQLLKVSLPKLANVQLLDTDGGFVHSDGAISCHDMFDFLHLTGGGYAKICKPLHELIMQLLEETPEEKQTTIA
PAFAH1B3 FP inh = PAFAH1B3 enzyme inhibitors, primary screen, biochemical, fluorescence polarization, human. inhibition, % at 3.39 µM. Platelet-activating factor acetylhydrolase IB subunit alpha1 (Homo sapiens), Q15102. recombinant PAFAH1B3, FP-rhodamine probe. 340,000 tested, 0.28% active;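 active = inhibition above the screen-wide average of all tested compounds plus 3 SD, cut at about 25% in these data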;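 also: 0% = enzyme with DMSO only and 100% = wells lacking PAFAH1B3 protein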
PME-1 inh = PME-1 inhibitors via competitive probe labeling, primary screen, biochemical, fluorescence polarization, FP-Rh probe, HTS | Protein phosphatase methylesterase 1 (Homo sapiens), Q9Y570 | inhibition, % at 5.9 µM | AID 2130, 2009 | recombinant PME-1 | 320,000 tested, 0.53% active;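 active = inhibition above the campaign mean of all compounds plus 3 SD, cut at about 26% in these data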;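 also: competitive labeling of PME-1 active site by serine hydrolase directed probe; 0% = PME-1 with DMSO and 100% = wells lacking PME-1 enzyme; inhibitors block probe labeling so polarization falls and inhibition rises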
Fam108B counter = mouse Fam108B serine hydrolase inhibitors, primary screen, counter-screen for RBBP9 inhibitor project, biochemical, fluorescence polarization; 300,000 tested, 0.33% active; recombinant Fam108B, FP-Rh probe fluorescence polarization; inhibition, % at 9.51 µM;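 active = inhibition above the screen mean inhibition plus 3 SD, computed separately per campaign, cut at about 18% in these data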;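 also: inhibitors lower polarization as less probe binds the enzyme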
PAFAH2 FP inh = PAFAH2 enzyme inhibitors, primary screen, biochemical, fluorescence polarization, human; Platelet-activating factor acetylhydrolase 2, cytoplasmic (Homo sapiens), Q99487; recombinant PAFAH2, FP-rhodamine activity probe; inhibition, % at 3.39 µM; 340,000 tested, 0.99% active;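 active = inhibition above the mean over all tested compounds plus 3 SD, cut at about 30% in these data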;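 also: inhibitors block probe labeling of enzyme so polarization drops; 0% = enzyme with DMSO and 100% = wells lacking PAFAH2 protein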
pPAFAH inh = pPAFAH enzyme inhibitors, primary screen, biochemical, fluorescence polarization, human | Platelet-activating factor acetylhydrolase (Homo sapiens), Q13093 | recombinant pPAFAH, FP-rhodamine probe fluorescence polarization | inhibition, % at 3.39 µM | 330,000 tested, 1.5% active;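 active = inhibition above the mean inhibition across the screen plus 3 SD, cut at about 25% in these data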;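 also: inhibitors block binding of the rhodamine activity-based probe so polarization drops; 0% = enzyme with DMSO and 100% = wells lacking pPAFAH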
Target sequence (Q13093 whole entry, looked up): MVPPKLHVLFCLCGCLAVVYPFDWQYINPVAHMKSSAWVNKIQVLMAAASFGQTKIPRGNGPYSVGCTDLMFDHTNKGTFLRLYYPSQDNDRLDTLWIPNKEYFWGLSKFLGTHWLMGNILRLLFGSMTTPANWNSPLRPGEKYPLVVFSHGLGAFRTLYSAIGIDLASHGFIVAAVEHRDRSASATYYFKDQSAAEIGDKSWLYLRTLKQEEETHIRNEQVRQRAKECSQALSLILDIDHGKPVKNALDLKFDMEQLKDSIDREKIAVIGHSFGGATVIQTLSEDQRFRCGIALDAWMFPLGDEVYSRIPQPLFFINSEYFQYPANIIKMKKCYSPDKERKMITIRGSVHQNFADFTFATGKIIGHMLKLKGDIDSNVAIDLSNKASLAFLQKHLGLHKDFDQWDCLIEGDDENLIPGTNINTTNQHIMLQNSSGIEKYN
pPAFAH FP conf = pPAFAH (PLA2G7) enzyme inhibitors, confirmation, biochemical, fluorescence polarization, human; shares compounds with pPAFAH inh; AID 463230, 2010; recombinant pPAFAH, FP-Rh probe fluorescence polarization; 2,300 tested, 72% active; inhibition, % at 3.39 µM;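 active = mean inhibition of the triplicate above the hit cutoff set for the earlier primary screen, cut at about 25% in these data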;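 also: 0% = enzyme with DMSO and 100% = wells lacking pPAFAH enzyme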
PAFAH2 FP conf = PAFAH2 enzyme inhibitors, confirmation, biochemical, fluorescence polarization, human | 2,300 tested, 65% active | recombinant PAFAH2, FP-rhodamine activity probe | AID 493030, 2011 | inhibition, % at 3.39 µM | shares compounds with PAFAH2 FP inh;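 active = mean inhibition over three repeats above a set limit taken from the earlier primary screen, cut at about 30% in these data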;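 also: inhibitor blocks binding of rhodamine activity probe so polarization falls; 0% = enzyme with DMSO and 100% = wells lacking PAFAH2 protein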
The depositor's hits bear a star; x = not tested or not shown. Rows were chosen to be rich in hits. Some 2.9% of all compounds tested hit in one or more screens of this group.

SMILES | PAFAH1B2 inh | PAFAH1B3 FP inh | PME-1 inh | Fam108B counter | PAFAH2 FP inh | pPAFAH inh | PAFAH2 FP conf | others
CC(=O)N(C)CC#CCN1CCCC(CO)C1 (configuration not stated) | -2 | 8 | 4 | 2 | 5 | 1 | x
Cc1cccc(OCCn2cccc2/C=C2/C(=O)NC(=O)N(Cc3ccco3)C2=O)c1 | x | x | 13 | 5 | x | 22 | x
COc1ccc(CCNC2CCCCC2)cc1OC | 6 | 0 | 3 | 3 | -1 | 11 | x
O=C1NC(=O)N(CCC2=CCCCC2)C(=O)/C1=C\c1cccs1 | 9 | 6 | -11 | 1 | 55* | 4 | 46*
O=c1[nH]c(=S)n(-c2ccc(Cl)cc2)c(O)c1C=Nc1ccc(N2CCOCC2)cc1 | 0 | 5 | 2 | -2 | 14 | 43* | x | pPAFAH FP conf=20
Cc1cc(C)cc(N2C(=O)NC(=O)/C(=C\c3cccn3-c3ccccc3)C2=O)c1 | 18 | -5 | -5 | 0 | 46* | 5 | 34*
COc1cc2c(cc1OC)C13CCN4CC5CCOC6CC(=O)N2C1C6C5CC43 (configuration not stated) | 6 | 9 | x | x | 0 | x | x
COc1c(C=C2C(=O)NC(=O)NC2=O)c(CCN(C)C(=O)c2ccccc2)cc2c1OCO2 | 0 | 7 | 3 | 2 | 6 | 4 | x
O=C(c1cc2c(s1)-c1ccccc1OC2)N1CCC2(CC1)OCCO2 | 4 | 2 | 0 | 3 | 31* | 19 | 18
CN1C(=O)C(=Cc2ccc(SC3CCCCC3)o2)C(=O)N(C)C1=O | 20 | -2 | 3 | 0 | 30* | 12 | 33*
COc1ccc(/C=C2/C(=O)N(Cc3ccco3)C(=O)N(C(C)C)C2=O)cc1 | 1 | 1 | 0 | 0 | 30* | 11 | -1
O=C(CN1CC(c2ccccc2)CC1=O)Nc1ccccc1 (configuration not stated) | -2 | 1 | -3 | 1 | 44* | 0 | 25
Clc1cccc(Cl)c1CN1CCN(c2ccccc2)CC1 | 0 | 7 | 4 | -1 | 0 | 3 | x
Cn1cc(C(=O)OCC(=O)NC2CCCC2)c2ccccc21 | -2 | 0 | 5 | x | 59* | 5 | 37*
CN1CCCN(C(=O)COc2ccc(F)cc2Cl)CC1 | 1 | 3 | -2 | 2 | -8 | 0 | x
CC(=O)Nc1cc(C(=O)N2CCC3(CC2)OCCO3)ccc1S(=O)(=O)c1ccc(C)cc1 | -3 | 9 | 2 | 3 | 8 | 4 | x
CCC(C)n1c(O)c(C=NCc2cccnc2)c(=O)[nH]c1=S (configuration not stated) | 7 | 5 | 5 | 0 | 10 | 4 | x
CN(C)c1ccc(/C=C2/C(=O)NC(=O)N(Cc3ccco3)C2=O)cc1 | 0 | 10 | -10 | 4 | 9 | 9 | x
Cc1cc(/C=C2/C(=O)NC(=O)N(Cc3ccco3)C2=O)c(C)n1-c1ccccc1 | 10 | 12 | -2 | 5 | 33* | 12 | 23
COc1ccc(-c2nc3ccccc3c(=O)o2)cc1 | 3 | -3 | -2 | -4 | 78* | -4 | 71*
Cc1ccc(S(=O)(=O)Nc2cc(C(=O)N3CCC4(CC3)OCCO4)ccc2N2CCCCC2)cc1 | 7 | 3 | 3 | 3 | 60* | 21 | 49*
O=C(COc1ccccc1)Nc1ccc(Cl)cc1C(=O)c1ccccc1 | -1 | -2 | -10 | -5 | -2 | 5 | x
O=C(CNS(=O)(=O)c1ccc(Br)s1)N1CCC2(CC1)OCCO2 | 11 | 8 | 1 | 1 | 36* | 7 | 18
Oc1ccc(/C=N/NP(=S)(c2ccccc2)c2ccccc2)c(O)c1O | -3 | 8 | 28* | -3 | 7 | 41* | x | pPAFAH FP conf=63*
CN(CCc1ccccc1)Cc1c[nH]c2ccccc12 | 0 | 2 | 5 | 8 | -5 | 6 | x
SMILES | PAFAH1B2 inh | PAFAH1B3 FP inh | PME-1 inh | Fam108B counter | PAFAH2 FP inh | pPAFAH inh | PAFAH2 FP conf | others
CCN(CC)c1ccc(/C=C2/C(=O)NC(=O)N(Cc3ccco3)C2=O)cc1 | 0 | -11 | -6 | 0 | 7 | 10 | x
C[N+](C)(C)CC1CCCC(C[N+](C)(C)C)C1=O (configuration not stated) | 4 | 9 | x | x | -1 | x | x
COC(=O)C1=C(c2ccc(-c3ccccc3)c(F)c2)C[C@@H]2CC[C@H]1N2C(=O)NCCOc1ccc(OC)cc1 | 4 | 18 | -9 | x | -1 | 5 | x
CCN(CC)C(=O)c1ccc(NC(=O)c2cn(-c3ccccc3)nc2-c2ccc(OC)cc2)cc1 | -4 | -1 | -35 | -19 | -20 | 2 | x
O=C1NC(=S)N(c2ccccc2)C(=O)/C1=C/c1ccco1 | 2 | 6 | -28 | -5 | 30* | 24 | 59*
CC(C)NP(=O)(NC(C)C)OP(=O)(NC(C)C)NC(C)C | 2 | 2 | -1 | 0 | 9 | 6 | x
Cc1cccc(NC(=O)COC(=O)c2cc(C)n(C3CC3)c2C)c1 | 8 | 2 | 1 | x | 40* | 5 | 2
O=C(COC(=O)c1ccc(O)cc1)Nc1ccc(Cl)cc1C(=O)c1ccccc1 | 2 | 1 | -12 | -5 | 63* | 5 | 61*
Cc1cc(=O)oc2c(C)c(OCC(=O)N3CCN(Cc4ccccc4)CC3)ccc12 | 4 | 1 | -2 | 4 | -4 | 7 | x
O=C1NC(=O)N(CCc2ccc(F)cc2)C(=O)/C1=C/c1cccs1 | 0 | -2 | -6 | 0 | 8 | 1 | x
O=C(C1CCN(c2nc3ccc(Br)cc3s2)CC1)N1CCC2(CC1)OCCO2 | 0 | 2 | -8 | -7 | 1 | 36* | x | pPAFAH FP conf=26*
O=C1NC(=O)N(Cc2ccco2)C(=O)/C1=C\c1cccn1CCOc1ccc(Cl)cc1 | 35* | -3 | 14 | 3 | 7 | 40* | x | pPAFAH FP conf=3
CC[C@H](C)/C=C(C)/C=C/C1=CC2=C(Cl)C(=O)[C@](C)(OC(C)=O)C(=O)C2=CO1 | 10 | 7 | x | x | 40* | 67* | x | pPAFAH FP conf=87*
